Molecules are shown by their SMILES. “And” between values parts separate entries of the source, which are not always exact repeats. Identical values can stand only once. Compounds without any hit were thinned out: in the full panel of roughly 83,000, 20% have a hit.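 Note: values are percent growth. 100 is the growth of untreated cells, values between 100 and 0 indicate rising inhibition; between -100 and 0 indicates cell death.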 The source made the active and inactive calls. How the source made its calls: active means growth percent below 10; inactive means the rest.

The first experiment has as its system UACC-257 melanoma. In words: NCI-60 one-dose screen, 48 h (100 = growth as untreated, 0 = no growth, -100 = all killed). Conditions: 10 µM.
On to `C=NCC#N`, for which the growth is 114% (inactive) and 103% (inactive).
On the same count and under the same terms, in the case of `COC(=O)C1C(O)C(C)C(O)C(C)/C=C\C=C(C)C(=O)Nc2c(C)c(OC(C)=O)c3c(c2O)C(=O)C(C)=C2OCOC(=C23)C(C)=CC(C)(O)C(O)C(C)C1O` (stereo not drawn) it was 93.1% (inactive); in that of `[Cl][Hg][c]1ccc(Cl)s1`, 16.4% (inactive); in that of `CC(C)c1cc([N+](=O)[O-])cc([N+](=O)[O-])c1O`, 115% (inactive).
The same measure, in the same setting: in the case of `COS(=O)(=O)c1ccccc1` it was 101% (inactive); in that of `[O-][n+]1ccccc1S`, 23.9% (inactive); in that of `COC(C(=O)C(O)C(C)O)C1Cc2cc3cc(OC4CC(OC(C)=O)C(OC5CC(O)C(OC)C(C)O5)C(C)O4)cc(O)c3c(O)c2C(=O)C1OC1CC(OC2CC(OC3CC(C)(O)C(OC(=O)C(C)C)C(C)O3)C(O)C(C)O2)C(O)C(C)O1` (stereo not drawn), -19.1% (active).
Same read-out and setting: in the case of `C/C1=C\[C@H](C)C[C@H](C)OC(=O)C[C@H](c2ccc(O)cc2)NC(=O)[C@@H](Cc2c(Br)[nH]c3ccccc23)N(C)C(=O)[C@H](C)NC(=O)[C@@H](C)C1` it was 0.643% (active).
`Oc1c(I)cc(I)cc1I`: the growth was 107% (inactive).
On the same count and under the same terms, in the case of `COc1ccc2c(ccc3oc([N+](=O)[O-])cc32)c1` it was -56.9% (active); in that of `CC(C)(C)OOC(=O)/C=C\C(=O)OOC(C)(C)C`, 99.4% (inactive); in that of `CC12OOC(c3ccccc31)c1c2ccc2ccccc12` (stereo not drawn), -17% (active).
Same read-out and setting: in the case of `COc1cc(/C=C/[N+](=O)[O-])cc(Br)c1OC` it was -13.2% (active); in that of `COc1ccc(/C=C\[N+](=O)[O-])cc1OC`, 33.8% (inactive) and 73% (inactive); in that of `Cc1cc(C(C)(C)c2ccc(O)c(C)c2)ccc1O`, 81.7% (inactive).
Still for that read-out and setting: in the case of `O=[P+](O)c1ccccc1` it was 101% (inactive).
With `O=C(CCl)Nc1ccc(Cl)cc1`, the growth is 69.9% (inactive).
Same read-out and setting: in the case of `Cc1ccc(C(=O)C2C(c3ccccc3)N2C2CCCCC2)cc1` (stereo not drawn) it was 89.9% (inactive) and 98.6% (inactive).
Turning to `COc1ccccc1[As]=[As]c1ccccc1OC` (stereo not drawn), the growth is -95.5% (active).
Take `COc1cc2c(cc1OC)C13CCN4CC5=CCOC6CC(=O)N2C1C6C5CC43` (stereo not drawn): the growth was 104% (inactive).
On the same count and under the same terms, in the case of `Cn1c(O)c(N=O)c(=O)n(C)c1=O` it was 99.3% (inactive) and 95.7% (inactive).
For `N#CCc1ccccc1`, the growth is 103% (inactive).
Turning to `COc1cc([C@@H]2c3cc4c(c(O)c3C[C@H]3COC(=O)[C@@H]32)OCO4)cc(OC)c1OC`, the growth was 57.5% (inactive).
On the same count and under the same terms, in the case of `CC[C@@H](C)[C@@H]1NC(=O)C(NC(=O)C(CC(C)C)N(C)C(=O)C2CCCN2C(=O)C(C)O)C(C)OC(=O)C(Cc2ccc(OC)cc2)N(C)C(=O)C2CCCN2C(=O)C(CC(C)C)NC(=O)C(C)C(=O)C(C(C)C)OC(=O)C[C@H]1O` (stereo partly drawn) it was -50.8% (active); in that of `CC[C@@]1(O)C[C@H](OC2CC(N(C)C)C(O)C(C)O2)c2c(cc3c(c2O)C(=O)c2c(O)ccc(O)c2C3=O)[C@H]1C(=O)OC` (stereo partly drawn), -67.7% (active).
Same read-out and setting: in the case of `O=C(CBr)Nc1ccccc1` it was 99.5% (inactive); in that of `S=C=NCCc1ccccc1`, 88.5% (inactive).

Another experiment has as its system M14 melanoma. The description is as above. Conditions: 10 µM.
On to `C=NCC#N`, for which the growth was 94.2% (inactive).
The same measure, in the same setting: in the case of `COC(=O)C1C(O)C(C)C(O)C(C)/C=C\C=C(C)C(=O)Nc2c(C)c(OC(C)=O)c3c(c2O)C(=O)C(C)=C2OCOC(=C23)C(C)=CC(C)(O)C(O)C(C)C1O` (stereo not drawn) it was 118% (inactive).
For the compound `[Cl][Hg][c]1ccc(Cl)s1`, the growth was -54.5% (active).
On the same count and under the same terms, in the case of `CC(C)c1cc([N+](=O)[O-])cc([N+](=O)[O-])c1O` it was 99.7% (inactive); in that of `C/C1=C\[C@H](C)C[C@H](C)OC(=O)C[C@H](c2ccc(O)cc2)NC(=O)[C@@H](Cc2c(Br)[nH]c3ccccc23)N(C)C(=O)[C@H](C)NC(=O)[C@@H](C)C1`, -71.2% (active).
As for `COc1ccc2c(ccc3oc([N+](=O)[O-])cc32)c1`, the growth was -40.2% (active).
Take `CC12OOC(c3ccccc31)c1c2ccc2ccccc12` (stereo not drawn): the growth is -7.71% (active).
For the compound `COc1cc(/C=C/[N+](=O)[O-])cc(Br)c1OC`, the growth was -72.1% (active).
Turning to `COc1ccc(/C=C\[N+](=O)[O-])cc1OC`, the growth was 75.6% (inactive) and 42.5% (inactive).
Take `Cc1cc(C(C)(C)c2ccc(O)c(C)c2)ccc1O`: the growth is 106% (inactive).
The same measure, in the same setting: in the case of `O=[P+](O)c1ccccc1` it was 100% (inactive); in that of `O=C(CCl)Nc1ccc(Cl)cc1`, 47.1% (inactive).
Still for that read-out and setting: in the case of `Cc1ccc(C(=O)C2C(c3ccccc3)N2C2CCCCC2)cc1` (stereo not drawn) it was 93.8% (inactive) and 92.2% (inactive); in that of `COc1ccccc1[As]=[As]c1ccccc1OC` (stereo not drawn), -81.4% (active).
Still for that read-out and setting: in the case of `COc1cc2c(cc1OC)C13CCN4CC5=CCOC6CC(=O)N2C1C6C5CC43` (stereo not drawn) it was 107% (inactive) and 108% (inactive).
As for `Cn1c(O)c(N=O)c(=O)n(C)c1=O`, the growth was 111% (inactive) and 102% (inactive).
For `N#CCc1ccccc1`, the growth is 98.5% (inactive).
Regarding `COc1cc([C@@H]2c3cc4c(c(O)c3C[C@H]3COC(=O)[C@@H]32)OCO4)cc(OC)c1OC`, the growth is -66.3% (active).
On the same count and under the same terms, in the case of `CC[C@@H](C)[C@@H]1NC(=O)C(NC(=O)C(CC(C)C)N(C)C(=O)C2CCCN2C(=O)C(C)O)C(C)OC(=O)C(Cc2ccc(OC)cc2)N(C)C(=O)C2CCCN2C(=O)C(CC(C)C)NC(=O)C(C)C(=O)C(C(C)C)OC(=O)C[C@H]1O` (stereo partly drawn) it was -80.1% (active); in that of `CC[C@@]1(O)C[C@H](OC2CC(N(C)C)C(O)C(C)O2)c2c(cc3c(c2O)C(=O)c2c(O)ccc(O)c2C3=O)[C@H]1C(=O)OC` (stereo partly drawn), -93.1% (active).
As to `O=C(CBr)Nc1ccccc1`, the growth was 84.4% (inactive).

The values are drawn from PubChem BioAssay (NCI).
